Bioassay records deposited in PubChem BioAssay by National Center for Advancing Translational Sciences (NCATS).
This excerpt belongs to a sample that is enriched for hits.
Lamin A splicing: modulators of lamin A splicing. HeLa LMNA splicing GFP/RFP minigene ratio, 48 h. Potency, µM (titrated, usually from 46.1 µM), for the others: at the top dose ratio change, negative = inhibition, hits mostly inhibitors. hit rate 0.01% among 200,000; active = well fitted inhibition curve with a large enough effect in the signal ratio, with a control signal flat, not every such curve was filed as active; inconclusive = small, poorly fitted or top-dose-only effect, or effect the other way, or a change in a side signal; the % refers to the signal ratio; also: potency is read from the fitted curve at half-maximal effect
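S3 HeLa stable clones carrying a lamin A-EGFP splicing minigene plus DsRed2 were seeded at 600 cells/well in Opti-MEM with 2% FBS, pin-dosed and incubated 48 h at 37°C. Acumen cytometry (488 nm) gave the GFP/RFP total-intensity ratio.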
IMPase cell inh: IMPase inhibition in cells; P97697; CHO-M1 cells, IP1 accumulation, HTRF TR-FRET ratio; inhibition (IP1 accumulation), % at 46.1 µM; 120,000 tested, under 10 active; active = well fitted curve in the direction sought with a large enough effect in the signal ratio, not every such curve was filed as active; inconclusive = small, poorly fitted or top-dose-only effect, or a change in a side signal; inactive = no such curve, though single readings can be large or run the other way; the % refers to the signal ratio;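 also: cells stimulated with carbachol in lithium chloride buffer; plate controls were DMSO basal wells for no effect and reference inhibitor wells for full effect; higher means more IMPase inhibition seen as more IP1 and lower FRET ratio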
Target sequence (P97697 whole entry, looked up): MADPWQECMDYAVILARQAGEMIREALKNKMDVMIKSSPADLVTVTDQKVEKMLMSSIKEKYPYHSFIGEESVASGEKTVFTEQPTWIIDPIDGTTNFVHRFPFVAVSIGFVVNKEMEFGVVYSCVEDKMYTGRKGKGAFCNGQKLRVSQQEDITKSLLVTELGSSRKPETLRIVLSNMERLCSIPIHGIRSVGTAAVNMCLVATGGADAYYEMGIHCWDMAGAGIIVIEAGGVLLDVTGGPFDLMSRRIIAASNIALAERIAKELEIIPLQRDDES
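CHO-M1, 2000 cells/well, cultured 16–30 h; cpd up to 46 uM; carbachol (50 uM solution, stimulation buffer w/ 50 mM LiCl, pH 7.4), 30 min 37C; IP-One TR-FRET, 10 min RT; Ex 320/Em 665, 620; Hill-fit AC50.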
PNC inhibitor: perinucleolar compartment assembly inhibition. PC3M PTB-GFP, PNC prevalence imaging, 16 h; active compounds read low. activity change (PNC), negative = inhibition, % at 10 µM. hit rate 3.1% among 140,000;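 active = readout at or below -70, meaning at least 70% loss of cells showing the perinucleolar compartment, a nuclear body marking cancer cells; inconclusive = readout between -30 and a set limit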;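 also: plate controls were DMSO wells for no effect and camptothecin positive control wells for full effect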
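Compounds are pinned in duplicate onto adhered PC3M cells stably expressing GFP-tagged PTB and incubated 16 h at 37 C. Cells are then fixed, nuclei stained with Hoechst, and PNC-positive cells counted.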
Numbers without * were called inactive; ? = inconclusive; . = no result given; [ ] = dose if it differs, or a comment. Unless noted, % is scaled to controls: 0 for no effect and ±100 for the full control effect.

SMILES	Lamin A splicing	IMPase cell inh	PNC inhibitor
O=C(CSc1nnc(CNC(=O)c2ccccc2F)o1)NCCc1ccccc1	-4%	6	25
COc1ccc(C)cc1NC(=O)Cn1c(=O)ccc2cc(S(=O)(=O)N3CCCC3)ccc21	5%[46 µM]	.	.
Cc1ccc(NC(=O)C(=O)NCC(c2cccnc2)N2CCc3ccccc32)cc1Cl (stereo not given)	1%[46 µM]	.	.
O=C(Cn1c(=O)n(CCCS(=O)(=O)C2CCCCC2)c(=O)c2ccccc21)Nc1ccccc1F	.	-26	.
C/C(Cn1nnc([N+](=O)[O-])n1)=N\NC(=O)c1cccc(Cl)c1	?	-2	-26
CC(=O)NC1(c2ccccc2)CCN(c2nc(C)cc(C)n2)CC1	2%	-3	-24
CC(C)(C)NC(=O)CSc1nncn1NCc1cccc2ccccc12	-4%	8	44
CCOC(=O)c1sc(/N=C/N(C)C)c(C(=O)OCC)c1C	19%	2	-82*
CS(=O)(=O)N(Cc1ccccc1)c1ccc(C(=O)Nc2cccnc2)cc1	-11%	-2	-100*
Cc1cc(C)nc(SCC(=O)N/N=C/c2cccn2-c2cccc(C(F)(F)F)c2)n1	16%	10	-108*
CCC1=Nc2cc(C(=O)NC3CCCC3)ccc2Sc2ccc(Cl)cc21	.	7	.
O=C(Cn1c(C(F)(F)F)nc2ccccc21)OCC(=O)c1c[nH]c2ccccc12	-9%	11	-26
CCc1ccc(-c2nc(C(N)=O)c3[nH]c(=O)n(-c4ccccc4OC)c3n2)cc1	-5%	10	-106*
Cc1ccc(NC(=O)NCCN2C(=O)C3C4C=CC(C4)C3C2=O)cc1 (stereo not given)	7%	-1	-2
CCOC(=O)c1nn(-c2ccccc2)c2nnc(Cc3ccc(Cl)cc3)c(=O)n12	3%	.	-6
Cc1cccc(NC2=C/C(=N/S(=O)(=O)c3cccs3)c3ccccc3C2=O)c1	?	.	-97*
Cc1c(F)cccc1NS(=O)(=O)c1cccs1	4%[46 µM]	.	.
CC(=O)Nc1sc2c(c1C#N)CCCC2	13%	6	5
CCCc1nc2ccc(NC(=O)c3ccco3)cc2c(=O)n1Cc1ccc(Cl)cc1	8%	6	32
COC(=O)/C(=C/c1cccnc1)NC(=O)c1ccccc1	-14%	10	?
CCOC(=O)c1sc2ccccc2c1S(=O)(=O)N1CCN(c2cccc(OC)c2)CC1	-27%[46 µM]	.	.
CN(C)c1ccc(/C=N\Nc2nc(-c3ccccc3)cc(=O)[nH]2)cc1	-12%	.	-118*
C=CCNc1nc(-c2ccc([N+](=O)[O-])cc2)cs1	?	.	-114*
O=C(CCN1C(=O)CSC1=O)Nc1ccc(Br)cc1	-8%	3	-100*
CC1CCN(c2c(NCC3CCC(C(=O)Nc4ccccn4)CC3)c(=O)c2=O)CC1 (stereo not given)	-2%	.	-119*
SMILES	Lamin A splicing	IMPase cell inh	PNC inhibitor
CC(=O)c1sc(N/N=C\c2ccc(Br)cc2)nc1C	9%	.	49
Cc1ccc(C(=O)OCC(=O)Nc2c(Cl)cc(S(N)(=O)=O)cc2Cl)o1	-6%[46 µM]	.	.
CCOC(=O)c1c(C)nc2c(C#N)cnn2c1C	3%	11	26
CCN(c1cccc(C(F)(F)F)c1)S(=O)(=O)c1ccc2c(c1)CCN2C(C)=O	?	-2	-98*
O=C1CCN(S(=O)(=O)c2ccccc2)C2CCCCC12 (stereo not given)	-8%	5	-86*
O=C(Cc1noc2ccccc12)Nc1ccc2ccccc2c1	-18%	-1	155
CC1CCN(C(=O)c2cccc(NC(=O)c3nsc4ccccc34)c2)CC1	-11%[46 µM]	.	.
Cc1ccc2[nH]c3c(c2c1)CCC3=O	?	-5	-10
CC(=O)c1c[nH]c2ccc(C)cc2c1=O	?	10	-87*
Cc1cccnc1Nc1ncnc(N)c1[N+](=O)[O-]	24%[46 µM]	.	.
CN(C)CCCC1(c2ccc(F)cc2)OCc2cc(C#N)ccc21 (stereo not given)	-7%	.	-115*
Cc1cccc(CC2C(=O)Nc3ccccc32)c1 (stereo not given)	7%[46 µM]	.	.
COc1ccc(S(=O)(=O)N(C)CC(=O)Nc2ccc3c(c2)OCO3)cc1	-4%	-9	?
CC1(C)C[C@@H]2C(=O)CCC3O[C@@]3(C)CCC21 (stereo not given in full)	-7%	.	.
O=C(Nc1cccc(Cl)c1)N(CCCN1CCOCC1)Cc1ccccc1F	-16%	7	40
CCOc1ccc(-c2cc(C(=O)NCc3ccc(OC)cc3)c3c(-c4ccc(F)cc4)[nH]nc3n2)cc1	11%[46 µM]	.	.
COc1ccc(CNC(=O)C2CCN(S(=O)(=O)c3cc(OC)ccc3OC)CC2)cc1	-1%	-13	-11
CCC(C)NS(=O)(=O)c1ccc(N2CCCCS2(=O)=O)cc1 (stereo not given)	1%[46 µM]	.	.
COc1ccc(OC)c(CCNC(=O)c2sc3nc4n(c(=O)c3c2C)CCCC4)c1	18%[46 µM]	.	.
CCOc1ccc(C(=O)N2CCN(Cc3cc(=O)n4nc(-c5cccc(OC)c5)sc4n3)CC2)cc1	13%[46 µM]	.	.
COC(=O)C1=C(C(=O)OC)[C@@H]2N(Cc3ccccc3)c3ccccc3[C@@]23C[C@@H](C(=O)OC)N(S(=O)(=O)c2ccc(C#N)cc2)C3=N1	3%[9.22 µM]	.	.
O=C(COC(=O)CC12CC3CC(CC(C3)C1)C2)Nc1ncc(Cl)cc1Cl	5%	3	-19
CN1C(=O)Cn2c1nc1ccccc12	4%	7	23
CCOc1ccccc1CNC(=O)C1CCN(c2nn3cc(-c4ccc(F)cc4)nc3s2)CC1	7%[46 µM]	.	.
Cc1oc(-c2ccccc2Cl)nc1CSCC(=O)N1CCCC1	?	0	-109*
SMILES	Lamin A splicing	IMPase cell inh	PNC inhibitor
COc1cc2cc(CN(Cc3nnnn3C3CCCC3)C3CCCC3)c(=O)[nH]c2cc1OC	-2%	-8	?
Cc1ccc(-n2nnnc2SC(C)C(N)=O)c(C)c1 (stereo not given)	1%	-3	33
N#Cc1ccc(Oc2cccc(C(=O)O)c2)cc1C#N	-3%	11	6
COc1ccc(CC(=O)Nc2ccc(-c3nc4ccccc4s3)c(C)c2)cc1OC	2%[46 µM]	.	.
CCOc1ccc(N(CC(=O)Nc2ccccc2C)S(=O)(=O)c2c(C)noc2C)cc1	-20%	10	-88*
COC(=O)c1sc(NC(=S)NC(=O)c2ccccc2)nc1C	-12%	-12	-88*
O=C1C2C3C=CC(C3)C2C(=O)N1c1ccc2ccccc2n1 (stereo not given)	-1%	6	?
COc1cc2c(cc1OC)CN(CC(=O)Nc1ccc(C)cc1)CC2	-4%	4	-89*
Cc1occc1-c1nnc(SCC(=O)N2CCOCC2)n1CCc1ccccc1	-8%	1	-19
Cc1cc(C)cc(C(=O)NCC(=O)OCC(=O)Nc2ccc(C)cc2Br)c1	-5%[46 µM]	.	.
O=C(N/N=C/C=C/c1ccccc1[N+](=O)[O-])c1cc(-c2cccnc2)nc2ccccc12	?	-5	-84*
CCCC1C(C#N)=C(N)Oc2n[nH]c(C(C)(C)C)c21 (stereo not given)	1%	0	-114*
CCOCCc1nn2c(=O)cc(COC(=O)C(CC)c3ccccc3)nc2s1 (stereo not given)	9%[46 µM]	.	.
O=C(CCS(=O)(=O)c1cc2c(cc1Cl)NC(=O)CO2)NCc1ccccc1Cl	10%[46 µM]	.	.
Cn1c(SCc2nc(-c3ccc(Cl)cc3)no2)nnc1-c1cccs1	-19%	7	-111*
CC(C(=O)c1c[nH]c(C(N)=O)c1)c1ncc(C(F)(F)F)cc1Cl (stereo not given)	-3%[9.22 µM]	.	.
Nc1nc(CN2CCN(Cc3ccc4c(c3)OCO4)CC2)nc(Nc2ccccc2)n1	-10%	-5	-129*
Cc1cc(C)cc(NC(=S)N2CCC(N(C)CC3CCCO3)CC2)c1 (stereo not given)	8%[46 µM]	.	.
